Assay outcomes: PubChem BioAssay, National Center for Advancing Translational Sciences (NCATS)
FLuc inh – blocks Photinus pyralis firefly luciferase activity | P08659 | purified firefly luciferase, luminescence, 8 min | Potency, µM (titrated, usually from 57.1 µM), for inactives: at the highest dose activity change, negative = inhibition, most hits filed as inhibitors | 72,000 tested, 2.2% active | AID 411; further: potency means the concentration at half of the fitted maximal effect; on the % scale 0 is the no-effect control and ±100 the full control effect; nearly all actives have a fitted effect of over 40% in size
Target sequence (P08659 whole entry, looked up): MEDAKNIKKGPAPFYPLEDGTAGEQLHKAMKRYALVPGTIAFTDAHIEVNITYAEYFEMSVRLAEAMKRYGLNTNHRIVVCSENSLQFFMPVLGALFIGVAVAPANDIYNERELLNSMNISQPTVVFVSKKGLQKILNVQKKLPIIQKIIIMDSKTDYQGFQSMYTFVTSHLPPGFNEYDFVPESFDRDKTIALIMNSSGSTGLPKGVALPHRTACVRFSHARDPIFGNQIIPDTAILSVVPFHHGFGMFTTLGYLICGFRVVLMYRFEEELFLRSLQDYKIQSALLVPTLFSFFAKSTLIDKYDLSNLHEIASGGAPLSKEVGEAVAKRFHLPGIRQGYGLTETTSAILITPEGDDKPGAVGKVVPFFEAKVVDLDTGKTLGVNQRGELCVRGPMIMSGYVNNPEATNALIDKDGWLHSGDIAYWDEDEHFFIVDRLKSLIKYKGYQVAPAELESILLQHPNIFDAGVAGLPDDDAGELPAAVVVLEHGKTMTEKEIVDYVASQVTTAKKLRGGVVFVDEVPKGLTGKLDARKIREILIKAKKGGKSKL
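Inhibition of light generation by firefly luciferase from ATP and luciferin was profiled with concentration-response curves per sample, ATP held at 10 uM within the enzyme's linear range. Plates were read by luminescence after an 8-minute ambient incubation.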
IkB sig inh – inhibitors of IkB signaling in ABC-DLBCL cells | Potency, µM (doses to about 57.1 µM), without a hit: at the highest dose IkBa stabilization activation | ABC-DLBCL IkBa-CBG/CBR dual luciferase ratio, 4 h; response scale: scaled: untreated 0%, proteasome inhibitor 100% | 110,000 tested, 0.04% active; active means well fitted curve in the direction sought with a large enough effect in the signal ratio, not every such curve was filed as active; inconclusive means small, poorly fitted or top-dose-only effect, or a change in a side signal; the % refers to the signal ratio;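 further: potency means the concentration at half of the fitted maximal effect; the direction sought is a rising ratio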
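Curves were fitted separately to fusion (green), unfused (red) and ratio luminescence, then classed by r2, magnitude and activity. Cells: OCI-Ly3, 4 h compound plus doxycycline at 37C; 10 uM MG-132 defined full response.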
p53ts 32C kill – p53ts cell cytotoxicity, permissive temperature. 130,000 tested, 0.93% active. AID 924. H1299-p53A138V at 32C, ATP luminescence viability, 24 h. Potency, µM (top dose mostly 46.1 µM), inactives show at the highest dose activity change, negative = cytotoxicity, hits mostly cytotoxic;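 further: potency means the concentration at half of the fitted maximal effect; 0% = DMSO and -100% = full killing by reference compound; nearly all actives have a fitted effect of over 55% in size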
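Cells: H1299 p53ts (A138V), 600/well, pre-incubated 16–30 h at 37C. Cpd up to 46 uM, 24 h, 32C. Readout: ATPlite luminescence, 20 min RT. Normalization: DMSO vs tamoxifen 100 uM. AC50 by Hill equation.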
Hsp90 Hop PPI – changes Hsp90-Hop TPR2A binding signal, up or down; AlphaScreen TPR2A-His6 binding biotin-Hsp90 C-terminal peptide; Potency, µM (top dose mostly 57 µM), for inactives: top-dose activity change, negative = inhibition; 71,000 tested, 0.44% active; active means well fitted curve in either direction with a large enough effect; inconclusive means small, poorly fitted or top-dose-only effect, or another doubt; further: potency means the concentration at half of the fitted maximal effect; on the % scale 0 is the no-effect control and ±100 the full control effect
IMPase inh – IMPase inhibition in cells. P97697. CHO-M1 cells, IP1 accumulation, HTRF TR-FRET ratio. 120,000 tested, under 10 active. inhibition (IP1 accumulation), % at 46.1 µM; active means well fitted curve in the direction sought with a large enough effect in the signal ratio, not every such curve was filed as active; inconclusive means small, poorly fitted or top-dose-only effect, or a change in a side signal; inactive means no such curve, though single readings can be large or run the other way; the % refers to the signal ratio;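 further: cells stimulated with carbachol in lithium chloride buffer; plate controls were DMSO basal wells for no effect and reference inhibitor wells for full effect; higher means more IMPase inhibition seen as more IP1 and lower FRET ratio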
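Cellular IMPase inhibition is scored as a rise in cytosolic IP1, detected by competitive TR-FRET between d2-labelled IP1 and a europium anti-IP1 antibody. M1-expressing CHO cells were stimulated with carbachol for 30 min at 37C, with lithium (50 mM LiCl) present in the buffer.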
p53ts 39C tox – cytotoxicity in p53ts cells at nonpermissive temperature; H1299-p53A138V viability at 39C, ATP luminescence, 24 h; Potency, µM (highest dose often 46.1 µM), without a hit: at the highest dose activity change, negative = cell killing, usual class: cytotoxic; 130,000 tested, 1.5% active; AID 902; further: potency means the concentration at half of the fitted maximal effect; on the % scale 0 is the no-effect control and ±100 the full control effect; nearly all actives have a fitted effect of over 55% in size
Active calls of the source: *; ? = inconclusive; . = no result given; [ ] = another dose, or the depositor's remark. Shown is part of a subset that was picked to be rich in hits. Unless noted, the call rests on the fitted dose curve; in most records, active means well fitted curve in the direction sought with a large enough effect; inconclusive means small, poorly fitted or top-dose-only effect, or another doubt; inactive means no such curve, though single readings can be large; an effect the other way counts as inactive or inconclusive.

SMILES	FLuc inh	IkB sig inh	p53ts 32C kill	Hsp90 Hop PPI	IMPase inh	p53ts 39C tox
COc1ccc(-c2cc(C(=O)N/N=C/c3ccc(O)cc3)[nH]n2)cc1	.	.	?	.	.	-27.1%
COc1cccc(NC(=O)c2oc3ccccc3c2NC(=O)c2ccc3c(c2)OCO3)c1	3.98µM*	2.6%	10µM*	9.2%	7.6	10µM*
CCc1ccc2oc(-c3cc(N)cc(C)c3O)nc2c1	2.51µM*	?	?	-3.5%	-0.2	?
O=C(c1ccc(Cl)s1)N1CCc2ccccc21	12.6µM*	5.8%	?	12.5%	-9.5	?
O=C(Nc1ccc(F)c(Cl)c1)N1CCC(CN2CCc3ccccc3C2)CC1	.	.	-11.8%	.	.	.
Oc1c(I)cc(I)c2cccnc12	-1.6%[25.5 µM]	.	?	.	.	7.94µM*
CC(Cc1ccc(O)c(O)c1)C(C)Cc1ccc(O)c(O)c1 (stereo not given)	-3.6%[25.5 µM]	.	12.5%	.	4.8	?
Cc1cc(S(=O)(=O)C(CNC(=O)COc2ccc(Cl)cc2)c2cccs2)ccc1F (stereo not given)	.	?	2.6%	.	.	-17.6%
CCOc1ccc(C(=O)NCC2CCCO2)cc1 (stereo not given)	-7.1%	-0.7%	-8.9%	-3.0%	4.0	2.6%
CCOC(=O)c1cnc(-n2nc(C)cc2C)nc1N(C)C	12.6µM*	-3.8%	3.16µM*	?	8.3	2µM*
Cc1cccc(-c2nc3c4ccccc4nc(N4CCN(c5ccccc5F)CC4)n3n2)c1	.	-2.9%	11.9%	.	.	-11.4%
COc1cc(NC(=O)Cn2c(=O)ccc3cc(S(=O)(=O)N4CCCC4)ccc32)cc(OC)c1	.	?	-3.0%	.	.	-6.8%
COc1ccc2nc(NC(=O)c3nc(SCc4cccc(C)c4)ncc3Cl)sc2c1	.	-0.7%	-2.2%	.	.	-2.9%
O=C(Cn1cnc2ccccc2c1=O)Nc1ccc2c(c1)OCCO2	12.6µM*	-2.0%	?	-5.7%	1.4	?
CCOc1cc(C(=O)CSc2nnc(CNc3ccc(Cl)cc3)o2)ccc1NC(=O)CC	3.9%	3.5%	15.8µM*	?	16.1	15.8µM*
CC(C)C(=O)NC(c1ccco1)c1ccc2cccnc2c1O (stereo not given)	0.7%	?	-18.7%	10µM*	5.9	3.98µM*
Cc1ccc(NC(=O)CSc2ncc(-c3ccccc3)[nH]2)cc1	.	?	7.8%	.	0.4	-23.3%
FC(F)(F)c1cccc(N2CCN(c3nc4ccccc4n4cnnc34)CC2)c1	.	?	-1.9%	.	.	15.8µM*
CCc1nnc(NC(=O)c2ccc(OC)cc2OC)s1	7.94µM*	?	15.8µM*	-3.0%	3.6	?
COc1ccc(CNC(=O)C(CCSC)NS(=O)(=O)c2ccc3c(c2)oc(=O)n3C)cc1 (stereo not given)	.	1.0%	3.7%	.	.	18.0%
COc1cccc(-c2nccc(NCc3cccc(C)c3)n2)c1	-2.0%[2.29 µM]	0.3%[11.4 µM]	2.7%	4.2%	.	-9.2%
CC1(C)Cc2c(sc(NC(=O)c3ccc(Br)o3)c2C#N)CO1	10µM*	.	.	.	0.8	.
COc1ccc(Cn2c(C3CC3)nc3ccc(NC(=O)C4CC4)cc3c2=O)cc1	15.8µM*	1.0%	-20.8%	4.9%	13.7	?
CCCN(C(=O)c1cc2c(s1)-c1ccccc1SC2)c1ccccc1F	.	?	-3.4%	.	.	25.1µM*
COc1ccccc1CN1CCC2(CC1)CCN(C(=O)c1csnn1)CC2	0.9%[11.4 µM]	-0.3%[11.4 µM]	-4.0%	-1.2%	.	1.8%
SMILES	FLuc inh	IkB sig inh	p53ts 32C kill	Hsp90 Hop PPI	IMPase inh	p53ts 39C tox
CC(C)OC(=O)CSc1nnc(-c2ccc(O)cc2)n1Cc1ccccc1	25.1µM*	?	-27.6%	-8.3%	6.0[1.84 µM]	-22.2%
CCOC(=O)c1ccc(NC(=O)c2cc3ccccc3o2)cc1	?	?	-23.5%	6.8%	3.1	-24.0%
Cc1cccc2nc(CSCc3ccco3)cn12	25.1µM*	1.1%	-16.5%	-1.2%	?	-21.4%
COc1cc(NC(=O)c2ccc3oc(=O)c(S(=O)(=O)c4ccccc4)cc3c2)cc(OC)c1	.	?	15.8µM*	.	.	?
Cc1nnc(NC(=O)c2nc(S(=O)(=O)Cc3ccccc3)ncc2Cl)s1	.	0.9%	?	.	.	15.8µM*
CCCCCCCCCCCCC[N+](C)(C)Cc1ccccc1	.	.	15.8µM*	.	.	12.6µM*
CC(C)c1ccc(OC(=O)c2cc(-c3ccc4c(c3)OCCO4)on2)cc1	.	0.2%	12.6µM*	.	.	20µM*
Cc1cccc(NC(=O)c2cc3ccccc3o2)c1	12.6µM*	?	12.6µM*	22.0%	19.5	10µM*
CCC(C)(C)C(=O)O[C@@H]1C[C@@H](C)C=C2C=C[C@H](C)[C@H](CC[C@@H]3C[C@@H](O)CC(=O)O3)[C@H]21	2.3%	?	.	2.6%	.	.
Cc1ccc(CNC(=O)C2CCN(S(=O)(=O)c3cc(-c4noc(C)n4)ccc3C)CC2)cc1	.	-0.2%	1.7%	.	.	-14.0%
O=S(=O)(NCC(Nc1ccc(Cl)cc1)c1ccccc1)c1ccccc1 (stereo not given)	.	?	?	.	.	22.4µM*
Cc1cccc(C(=O)NCCc2nc3ccccc3n2CCC(C)C)c1	.	?	8.1%	.	.	-19.3%
CC(=O)N1CCc2c(sc3c2c(=O)n(CCc2ccccc2)c(=O)n3Cc2ccc(F)cc2)C1	.	?	30.5%	.	.	-16.2%
O=C(O)[C@@H]1CCCN[C@H]1C(=O)O	-6.9%	-11.4%	-6.0%	-5.9%	0.9	10.9%
COc1cccc(C(=O)Nc2ccc(NC(=O)C3CC3)cn2)c1	7.94µM*	?	?	0.9%	10.2	?
Cn1c(=O)n(CCc2ccccc2)c(=O)c2c1nc1n2CCN1c1ccc(Cl)cc1	.	?	-2.4%	.	.	12.9%
